# Screen size: about 39,000 compounds; about 500 (1.3%) were called active. The sample as a whole holds a higher share of actives than the screen did.
# System: S. aureus RN4220
# Experiment: growth inhibition call (relative growth <= 0.2)
# Conditions: 50 µM
row,SMILES,growth inhibition call
1,COc1ccc(NC(=O)N(C)C[C@H]2Oc3ccc(NC(=O)Cn4cnnn4)cc3C(=O)N([C@H](C)CO)C[C@@H]2C)cc1,inactive
2,C[C@@H]1CN([C@@H](C)CO)C(=O)c2cccc(NS(=O)(=O)c3ccc(F)cc3)c2O[C@@H]1CN(C)S(C)(=O)=O,inactive
3,C[C@H](CO)N1C[C@H](C)[C@@H](CN(C)C(=O)Nc2ccc(C(F)(F)F)cc2)Oc2c(NC(=O)C3CCCCC3)cccc2C1=O,inactive
4,C[C@H](CO)N1C[C@H](C)[C@H](CN(C)C(=O)CCCN(C)C)OCCCC[C@H](C)Oc2ccc(NC(=O)Nc3ccc(C(F)(F)F)cc3)cc2C1=O,inactive
5,CC1(C)S[C@@H]2[C@H](NC(=O)[C@H](N)c3ccccc3)C(=O)N2[C@H]1C(=O)OCOC(=O)[C@@H]1N2C(=O)C[C@H]2S(=O)(=O)C1(C)C,active
6,O=C(C[C@H]1CC[C@@H]2[C@H](COC[C@@H](O)CN2C(=O)Nc2ccc(Cl)cc2)O1)NCCc1ccncc1,inactive
7,C[C@H](CO)N1C[C@H](C)[C@H](CN(C)CC2CCCCC2)Oc2ccc(NC(=O)Nc3ccc(C(F)(F)F)cc3)cc2C1=O,active
8,COc1ccc([C@@H](NC(=O)C2CCN(Cc3ccc(Oc4ccccc4)cc3)CC2)c2ccccn2)cc1,inactive
9,COc1ccc(NC(=O)N(C)C[C@H]2OCCCC[C@@H](C)Oc3ccc(NC(=O)Nc4ccccc4)cc3C(=O)N([C@H](C)CO)C[C@H]2C)cc1,inactive
10,CCCNC(=O)c1cc2c(c(-c3cccc(-c4cccc(F)c4)c3)n1)[C@@H](CCO)N([S@](=O)C(C)(C)C)C2,inactive
11,C[C@H](CO)N1C[C@H](C)[C@H](CN(C)Cc2ccc3c(c2)OCO3)Oc2c(NC(=O)C3CC3)cccc2C1=O,inactive
12,O=S(=O)(Cc1ccccc1)Nn1cnnc1,inactive
13,Cl.N=C(N)n1cccn1,active
14,Cc1noc(C)c1NC(=O)N(C)C[C@@H]1OCCCC[C@@H](C)Oc2ccc(NC(=O)C3CCCCC3)cc2C(=O)N([C@@H](C)CO)C[C@@H]1C,inactive
15,O=C(N[C@@H](c1ccc(-c2ccccc2)cc1)c1cnccn1)C1CCN(Cc2ccc(Oc3ccccc3)cc2)CC1,inactive
16,NCC1OC(OC2C(N)CC(N)C(O)C2OC2OC(CO)C(O)C2O)C(N)C(O)C1O.O=S(=O)(O)O (stereo not given),inactive
17,C[C@@H]1CCCCO[C@H](CN(C)Cc2ccc(C(F)(F)F)cc2)[C@@H](C)CN([C@@H](C)CO)C(=O)c2cc(NS(=O)(=O)c3cn(C)cn3)ccc2O1,inactive
18,CC1CCc2cc(F)cc3c(=O)c(C(=O)O)cn1c23 (stereo not given),active
19,O=C(O)c1cnc(N2CCCC2)nc1,inactive
20,Cn1cnc(S(=O)(=O)N2C[C@H](O)COC[C@H]3O[C@H](CC(=O)NC4CCC4)CC[C@@H]32)c1,inactive

# Source: the antibiotic and cytotoxicity screens of Wong et al. (2023)
